# Assay results taken from article PMC5540273 (PLoS ONE, 2017).
# Columns and labels:
# Settings in all cases: concentration: 1 μM, replicates: in singlicate; n = 1
# MAP3K15 = tested on: MAP3K15
# MAP3K1 = tested on: MAP3K1
# MAP3K2 = tested on: MAP3K2
# MAP3K3 = tested on: MAP3K3
# MAP3K4 = tested on: MAP3K4
# MAP4K2 = tested on: MAP4K2
# MAP4K3 = tested on: MAP4K3
# MAP4K4 = tested on: MAP4K4
# MAP4K5 = tested on: MAP4K5
# MAPKAPK2 = tested on: MAPKAPK2
# 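Further: KINOMEscan kinase panel screen.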
SMILES,%Inh (MAP3K15) [%],%Inh (MAP3K1) [%],%Inh (MAP3K2) [%],%Inh (MAP3K3) [%],%Inh (MAP3K4) [%],%Inh (MAP4K2) [%],%Inh (MAP4K3) [%],%Inh (MAP4K4) [%],%Inh (MAP4K5) [%],%Inh (MAPKAPK2) [%]
CN(c1ccc(NC(=O)Nc2cccc(Cl)c2)cc1)c1ccnc(N)n1.Cl [GW830707],0,0,0,23,0,10,0,0,16,0
Cc1ccc(-c2ccc3occ(-c4ccc(S(C)=O)cc4)c3c2)nn1 (stereo not shown),0,0,0,0,0,0,0,0,0,0
CCNc1nccc(-c2c(-c3ccc(F)cc3)ncn2C2CCN(C)CC2)n1,0,0,0,0,0,0,0,0,0,0
CS(=O)(=O)c1cccc(CNc2nc(Nc3ccc4c(c3)CCC(=O)N4)ncc2C(F)(F)F)c1,0,0,62,46,81,0,0,41,0,0
Cl.N#CCc1ccc(Nc2nccc(Nc3ccc(Oc4ccccc4)cc3)n2)cc1 [GW639905],21,11,0,0,10,0,0,99.1,100,0
COc1cccc(NC(=O)NCCNc2ccnc(Nc3ccc(F)cc3)n2)c1 [GSK1379879],0,1,0,0,36,0,10,0,0,20
CCn1cnc2c(NCc3ccccc3)ncnc21 [SKF-96418],22,16,14,0,2,0,0,0,0,0
c1ccc(Oc2ccc(Nc3ccnc4cc(-c5ccc(CN6CCCCC6)o5)ccc34)cc2)nc1 [GW567143],18,8,0,0,0,0,0,13,81,3
COc1cc(Nc2nccc(N3CCC(NC(=O)Nc4ccc5c(c4)OCO5)C3)n2)cc(OC)c1OC (stereo not shown) [GSK1379766],0,8,0,0,29,17,0,0,0,0
N#CC1(c2cccc(C(=O)Nc3cccc(Oc4ccc5nc(NC(=O)C6CC6)sc5n4)c3)c2)CC1,0,0,22,0,19,0,58,68,50,0
CC(C)(C)c1ccc(C(=O)Nc2cn3cc(-n4ccnc4)ccc3n2)cc1,68,12,17,0,15,30,0,6,0,0
O=C(Nc1c(F)cccc1F)c1cc(C(=O)c2ccccc2F)c[nH]1 [GSK1326180],0,0,0,0,42,0,0,19,0,8
NCCC(NC(=O)c1cc(Br)c(-c2ccnc3[nH]ccc23)s1)c1ccccc1.O=C(O)C(F)(F)F.O=C(O)C(F)(F)F (stereo not shown) [GSK1307810],65,16,38,2,0,23,15,45,0,0
CSc1ccc(NC2=C(c3ccc(Cl)cc3)C(=O)NC2=O)cc1 [SB-317658],0,0,1,29,37,12,1,16,17,1
Cc1ccc(NC(=O)c2cccc(N3CCCCC3)c2)cc1-c1ccc(C(=O)NCC2CC2)cc1 [GSK1917008],11,17,0,0,28,5,80,16,22,18
Cc1ccc(O)cc1Nc1ccnc2cc(-c3ccc(CN4CCCCC4)o3)ccc12 [GW557777],7,67,29,7,0,29,0,2,3,0
COC(=O)Nc1nc2ccc(Oc3ccc(NC(=O)Nc4cc(C(F)(F)F)ccc4F)cc3)cc2[nH]1.Cl [GW654607],0,25,0,0,23,1,0,22,11,29
COc1ccc(C2=C(Nc3cccc(O)c3)C(=O)NC2=O)cc1 [SB-390766],0,24,0,0,0,0,0,0,0,0
Cn1cc(-c2ccc3c(c2)CCN3C(=O)Cc2cc(F)cc(C(F)(F)F)c2)c2c(N)ncnc21 [GSK2635225],0,3,33,12,41,0,25,0,31,10
Nc1ncnc2scc(-c3ccc(NC(=O)Cc4cc(F)ccc4F)cc3)c12.O=C(O)C(F)(F)F [SB-731254-M],24,10,82,63,22,16,54,1,70,35
CN(c1ccc(NC(=O)N2CCN(CCCN3CCOCC3)CC2)cc1)c1ccnc(Nc2ccc(CS(C)(=O)=O)cc2)n1.Cl [GW830899],0,0,0,8,15,0,18,7,30,0
COc1cc(Nc2nccc(N3CCC(NS(=O)(=O)c4ccc(NC(C)=O)cc4)CC3)n2)cc(OC)c1OC [GSK1379825],0,11,18,0,31,0,40,68,53,0
